Experimental data published in PubChem BioAssay AID1159580 (chemical genetic matrix, 2015).
Values joined by “and” are separate entries in the source; they are usually repeats but may differ in a detail not shown here. Identical values can stand only once. About 2,000 (36%) of roughly 5,500 compounds were called active. Not shown: some 18% with an inconclusive outcome. No stated cut-off is given here; in the data, active means normalized growth mostly below about 0.91 (no sharp cut-off); inconclusive means no clear call, values can overlap the other calls; inactive means mostly above about 0.92. The list shows a part of the results.

Experiment: chemical genetic growth profiling, strain panel (AID 1159580);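 further: tested at 20 µM; growth read once vehicle control cultures reached saturation at 30 °C; 1 = growth at the plate median or of vehicle wells; lower values mean less growth of the strain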
Conditions: S. cerevisiae deletion strains, growth OD
[1] = locus YHR030C, strain SLT2, active compounds read low
[2] = locus YHR079C, strain IRE1, active compounds read low
[3] = locus YJL095W, strain BCK1, active compounds read low
[4] = locus YJR066W, strain TOR1, active compounds read low
[5] = locus YLR113W, strain HOG1, active compounds read low
[6] = locus YNL183C, strain NPR1, active compounds read low
[7] = locus YOR231W, strain MKK1, active compounds read low
[8] = locus YPL256C, strain CLN2, active compounds read low

Measured: normalized growth

COc1cc(O)cc(O)c1C(C)=O
inactive: [1] 0.969 | [2] 0.981 | [3] 0.984 | [4] 0.916 | [5] 0.971 | [6] 0.907 | [7] 0.985 | [8] 0.97

COc1cc(O)c(C(C)=O)c(OC)c1
active: locus YDR195W, strain ref2 1.16 [resistant] | locus YER155C, strain BEM2 (second series), active compounds read low 0.8
inactive: locus YAL013W, strain DEP1, active compounds read low 1.02 | locus YAL021C, strain ccr4, active compounds read low 1.01 | locus YAL026C, strain drs2, active compounds read low 0.968 | locus YAL030W, strain snc1, active compounds read low 1 | locus YBL061C, strain skt5, active compounds read low 0.992 | locus YBR009C, strain hhf1, active compounds read low 0.957 | locus YBR021W, strain FUR4, active compounds read low 1.02 | locus YBR023C, strain chs3, active compounds read low 0.995 | locus YBR171W, strain sec66, active compounds read low 0.993 | locus YBR229C, strain ROT2, active compounds read low 1.01 | locus YBR231C, strain swc5, active compounds read low 0.994 | locus YBR279W, strain paf1, active compounds read low 1 | locus YCL011C, strain gbp2, active compounds read low 0.99 | locus YCL016C, strain dcc1, active compounds read low 1.01 | locus YCL029C, strain bik1, active compounds read low 1.01 | locus YCL061C, strain MRC1, active compounds read low 0.965 | locus YCL069W, strain vba3, active compounds read low 1 | locus YCR088W, strain abp1, active compounds read low 0.993 | locus YDL005C, strain med2, active compounds read low 1.03 | locus YDL035C, strain GPR1, active compounds read low 1.04 | locus YDL040C, strain nat1, active compounds read low 0.999 | locus YDL074C, strain BRE1, active compounds read low 1.04 | locus YDL101C, strain DUN1, active compounds read low 1.01 | locus YDL134C, strain PPH21, active compounds read low 0.999 | locus YDL185W, strain tfp1, active compounds read low 0.992 | locus YDL192W, strain arf1, active compounds read low 1.01 | locus YDR001C, strain nth1, active compounds read low 0.996 | locus YDR069C, strain doa4, active compounds read low 1.03 | locus YDR101C, strain arx1, active compounds read low 1 | locus YDR137W, strain rgp1, active compounds read low 1.03 | locus YDR150W, strain NUM1, active compounds read low 0.982 | locus YDR159W, strain sac3, active compounds read low 0.936 | locus YDR162C, strain NBP2, active compounds read low 1.05 | locus YDR297W, strain sur2, active compounds read low 1.01 | locus YDR318W, strain mcm21, active compounds read low 1 | locus YDR334W, strain swr1, active compounds read low 1 | locus YDR335W, strain msn5, active compounds read low 1.01 | locus YDR388W, active compounds read low 1 | locus YDR392W, strain spt3, active compounds read low 0.842 | locus YDR502C, strain sam2, active compounds read low 0.983 | locus YEL003W, strain gim4, active compounds read low 0.984 | locus YEL037C, strain rad23, active compounds read low 0.998 | locus YEL061C, strain CIN8 (second series), active compounds read low 1 | locus YEL061C, strain CIN8, active compounds read low 1.01 | locus YER015W, strain faa2, active compounds read low 1.01 | locus YER016W, strain bim1, active compounds read low 1 | locus YER110C, active compounds read low 0.982 | locus YER111C, strain swi4, active compounds read low 1 | locus YER155C, strain BEM2, active compounds read low 1.01 | locus YER167W, strain BCK2, active compounds read low 1.01 | locus YFR010W, strain ubp6, active compounds read low 0.999 | locus YGL078C, strain dbp3, active compounds read low 0.991 | locus YGL086W, strain mad1, active compounds read low 0.988 | locus YGL167C, strain pmr1, active compounds read low 1.01 | locus YGL173C, strain kem1, active compounds read low 0.988 | locus YGL227W, strain vid30, active compounds read low 0.997 | locus YGL240W, strain doc1, active compounds read low 0.916 | locus YGL248W, strain PDE1, active compounds read low 0.996 | locus YGL253W, strain hxk2, active compounds read low 0.984 | locus YGR078C, strain PAC10, active compounds read low 0.989 | locus YGR135W, strain pre9, active compounds read low 0.957 | locus YGR252W, strain gcn5, active compounds read low 0.921 | locus YHR013C, strain ard1, active compounds read low 1.01 | locus YHR027C, strain rpn1, active compounds read low 1.01 | [1] 1.01 and 0.966 | locus YHR079C, strain IRE1 (second series), active compounds read low 1 | [2] 0.965 | locus YHR094C, strain hxt1, active compounds read low 0.993 | locus YHR129C, strain ARP1, active compounds read low 1.02 | locus YHR142W, strain chs7, active compounds read low 0.929 | locus YHR200W, strain rpn10, active compounds read low 0.98 | locus YIL066C, strain RNR3, active compounds read low 1.02 | locus YIL073C, strain SPO22, active compounds read low 0.967 | locus YIL125W, strain kgd1, active compounds read low 1 | locus YIR030C, strain dcg1, active compounds read low 0.997 | locus YJL092W, strain hpr5, active compounds read low 0.992 | locus YJL095W, strain BCK1 (second series), active compounds read low 0.996 | [3] 1.02 and 0.967 | locus YJL115W, strain asf1, active compounds read low 1.01 | locus YJL129C, strain trk1, active compounds read low 0.995 | locus YJL134W, strain LCB3, active compounds read low 1 | locus YJL154C, strain vps35, active compounds read low 1.01 | locus YJL164C, strain tpk1, active compounds read low 0.976 | locus YJL166W, strain qcr8, active compounds read low 0.978 | locus YJL168C, strain set2, active compounds read low 0.993 | locus YJL187C, strain SWE1 (second series), active compounds read low 1.01 | locus YJL187C, strain SWE1, active compounds read low 1 | [4] 0.89 | locus YKL009W, strain mrt4, active compounds read low 1.02 | locus YKL068W, active compounds read low 0.99 | locus YKL085W, strain MDH1 (second series), active compounds read low 1.01 | locus YKL085W, strain MDH1, active compounds read low 1.01 | locus YKL160W, strain elf1, active compounds read low 0.986 | locus YKL190W, strain CNB1, active compounds read low 1.01 | locus YKR001C, strain vps1, active compounds read low 0.998 | locus YKR026C, strain gcn3, active compounds read low 0.994 | locus YKR091W, strain srl3, active compounds read low 0.998 | locus YLL001W, strain dnm1, active compounds read low 0.992 | locus YLL026W, active compounds read low 0.992 | locus YLL041C, strain sdh2, active compounds read low 0.998 | locus YLR027C, strain aat2, active compounds read low 0.987 | locus YLR039C, strain RIC1, active compounds read low 1.1 | locus YLR058C, strain SHM2, active compounds read low 1.02 | locus YLR102C, strain apc9, active compounds read low 0.992 | [5] 0.955 | locus YLR221C, strain rsa3, active compounds read low 0.971 | locus YLR258W, strain gsy2, active compounds read low 0.982 | locus YLR262C, strain YPT6 (second series), active compounds read low 1.01 | locus YLR262C, strain YPT6, active compounds read low 1.15 | locus YLR268W, strain sec22, active compounds read low 1.01 | locus YLR320W, strain mms22, active compounds read low 0.972 | locus YLR330W, strain CHS5, active compounds read low 1.01 | locus YLR342W, strain FKS1, active compounds read low 1.01 | locus YLR357W, strain rsc2, active compounds read low 1.01 | locus YLR370C, strain arc18, active compounds read low 1 | locus YLR371W, strain rom2, active compounds read low 0.975 | locus YLR384C, strain iki3, active compounds read low 1.01 | locus YLR418C, strain cdc73, active compounds read low 0.998 | locus YML016C, strain PPZ1, active compounds read low 1 | locus YML032C, strain rad52, active compounds read low 1.01 | locus YML120C, strain ndi1, active compounds read low 0.99 | locus YML124C, strain tub3, active compounds read low 0.988 | locus YMR058W, strain fet3, active compounds read low 0.972 | locus YMR078C, strain ctf18, active compounds read low 0.98 | locus YMR125W, strain sto1, active compounds read low 1.06 | locus YMR129W, active compounds read low 1.01 | locus YMR205C, strain PFK2, active compounds read low 1 | locus YMR223W, strain ubp8, active compounds read low 0.989 | locus YMR231W, strain pep5, active compounds read low 1.02 | locus YMR307W, strain GAS1, active compounds read low 1.02 | locus YNL067W, strain RPL9B, active compounds read low 1 | locus YNL071W, strain lat1, active compounds read low 0.985 | locus YNL128W, strain TEP1, active compounds read low 1.03 | locus YNL153C, strain GIM3, active compounds read low 1.02 | [6] 0.918 | locus YNL209W, strain ssb2, active compounds read low 1 | locus YNL233W, strain BNI4, active compounds read low 1.03 | locus YNL248C, strain rpa49, active compounds read low 0.969 | locus YNL250W, strain rad50, active compounds read low 0.99 | locus YNL271C, strain bni1, active compounds read low 0.985 | locus YNL298W, strain CLA4, active compounds read low 1 | locus YNL307C, strain MCK1, active compounds read low 0.978 | locus YNL322C, strain KRE1 (second series), active compounds read low 1.01 | locus YNR049C, strain mso1, active compounds read low 1.01 | locus YNR052C, strain pop2, active compounds read low 0.988 | locus YOL006C, strain TOP1, active compounds read low 1.06 | locus YOL012C, strain htz1 0.925 | locus YOL147C, strain pex11, active compounds read low 1 | locus YOR001W, strain rrp6, active compounds read low 0.959 | locus YOR061W, strain CKA2, active compounds read low 1.03 | locus YOR069W, strain VPS5, active compounds read low 1 | locus YOR070C, strain gyp1, active compounds read low 0.998 | locus YOR080W, strain dia2, active compounds read low 1.01 | locus YOR083W, strain WHI5, active compounds read low 0.965 | locus YOR106W, strain vam3, active compounds read low 0.972 | locus YOR136W, strain idh2, active compounds read low 1 | locus YOR144C, strain elg1, active compounds read low 0.999 | locus YOR184W, strain ser1, active compounds read low 1.03 | [7] 0.956 | locus YOR265W, strain rbl2, active compounds read low 0.989 | locus YOR270C, strain vph1, active compounds read low 0.915 | locus YOR290C, strain snf2, active compounds read low 0.95 | locus YOR316C, strain cot1, active compounds read low 0.995 | locus YPL051W, strain arl3, active compounds read low 0.966 | locus YPL078C, strain atp4, active compounds read low 0.954 | locus YPL106C, strain sse1, active compounds read low 0.982 | locus YPL240C, strain hsp82, active compounds read low 1 | [8] 0.978 | locus YPR119W, strain clb2, active compounds read low 0.988 | locus YPR141C, strain kar3, active compounds read low 0.993 | locus YPR163C, strain tif3, active compounds read low 0.986 | locus YPR167C, strain met16, active compounds read low 0.991 | strain wtn01, active compounds read low 0.991
